# Compounds without any hit were thinned out: in the full panel of roughly 83,000, 20% have a hit.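 Percent growth is the endpoint: 0 to 100 indicates growth inhibition (40 means 60% inhibition), 0 means no net growth, and negative values indicate cell death.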 A number with no mark means an inactive call. Active and inactive are the calls of the source.
# Test system: UACC-62 melanoma
# Test: NCI-60 one-dose screen, 48 h (100 = growth as untreated, 0 = no growth, -100 = all killed)
# Settings: 10 µM
# Protocol: Growth inhibition of the UACC-62 human tumor cell line is measured as a screen for anti-cancer activity. Cells are grown in 96 well plates and exposed to the test compound for 48 hours. Compounds are tested at a single concentration, which is 10^-5 M for most compounds. The reported endpoint is percent growth (GI% or GIPRCNT), where numbers from 0 - 100% represent growth inhibition, and numbers from -100% - 0 represent cell death. For example, a value of 40 represents 60% growth inhibition. A value of 0 means no net growth occurred over the course of the experiment. A value of -40 indicates 40% of cells at the beginning of the experiment died by the end of the experiment. A value of -100 means all cells are dead at the end of the experiment.
# NCI-60 Human Tumor Cell Lines Screen was performed using the standard one-dose NCI protocol, which is described in more detail at https://dtp.cancer.gov/discovery_development/nci-60/default.htm.
# Compounds with GIPRCNT values below 10 were considered active. Activity score was based on GIPRCNT using the following formula: […]
# Score is 0 for GIPRCNT values of 100 or above, 50 for GIPRCNT values of 0, and 100 for GIPRCNT values of -100.
row,Compound,growth
1,O=C(Nc1ccc(Oc2ncnc3scc(Nc4n[nH]c(=S)s4)c23)cc1)C1(C(=O)Nc2cccc(C(F)(F)F)c2)CC1,86.5%
2,Cc1ccc(COc2ccc(NC(=O)Nc3ccc(Cl)c(C(F)(F)F)c3)cc2)cc1,60.5%
3,CCOC(=O)c1ccc(NC(=O)CSC(CC(=O)c2sc(Nc3ccccn3)nc2C)c2ccccc2F)cc1 (stereo not given),11.8%
4,COc1cccc(O)c1/C=C1\SCc2cc3c(OC)cccc3[o+]c21,98.7%
5,O=C(c1ccc(Cl)cc1)C(c1c[nH]c2ccccc12)c1c[nH]c2ccccc12,-53.4% (active)
6,Cc1cc(N=C2NC(=O)S/C2=C\c2ccc(F)cc2)n[nH]1,-19.6% (active)
7,O=C(CC(=O)Nc1ccc(Oc2ncnc3scc(Nc4n[nH]c(=S)s4)c23)cc1)Nc1ccc(Cl)cc1,53.6%
8,C#C[C@]1(O)CC[C@H]2[C@@H]3CC=C4c5sc(Nc6cc(C)cc(C)n6)nc5CC[C@]4(C)[C@H]3CC[C@@]21C,-53.1% (active)
9,O=C(Nc1ccc(OCc2ccc(F)cc2)cc1)Nc1ccc(Cl)c(C(F)(F)F)c1,6.53% (active)
10,COc1ccc(C(=O)COc2ccc(NC(=O)Nc3ccc(Cl)c(C(F)(F)F)c3)cc2)cc1,7.25% (active)
11,COC(=O)CNC(=O)COc1c(OC)c(OC)cc2oc(-c3cccc(C(=O)Nc4ccc(Cl)cc4)c3)cc(=O)c12,12.7%
12,COc1ccccc1-n1cc(C#N)c(N)c1C(=O)c1ccc(Cl)cc1Cl,26.9%
13,Fc1ccc(-c2csc(Nc3cccc(Nc4nc(-c5ccc(F)cc5)cs4)c3)n2)cc1,57.1%
14,Cn1cc(-c2cc(N)n3nc(-c4cn(C)c5ccccc45)cc3n2)c2cc(F)ccc21,-67.7% (active)
15,COc1ccc(C2c3sc4ccc(C)cc4c3Oc3nc(N)nc(N)c32)cc1 (stereo not given),63.4%
16,Cc1ccc2c(c1)C(=O)/C(=C/c1c[nH]c3ccccc13)S2,54.4%
17,Cc1ccc(S(=O)(=O)N2CCN(S(=O)(=O)c3oc(-c4ccccc4)nc3C#N)CC2)cc1,45.3%
18,O=C1NC2C=CC=CC2/C1=C1/SC(=S)N(C2CC(=O)N(c3ccc(Br)cc3)C2=O)C1=O (stereo not given),87.6%
19,O=C(CSc1nc2ccccc2c(=O)n1-c1ccc(Cl)cc1)Nc1ccc(-c2nc3ccccc3[nH]2)cc1,-12.1% (active)
20,COc1ccc(-n2c(SCC(=O)NNS(=O)(=O)c3ccccc3)nc3ccc(Cl)cc3c2=O)cc1,77%

row,Compound,growth
1,CCOc1ccc(/C=N/NC(=O)Cn2nc(Cc3ccc(OC)cc3)c3onc(C)c3c2=O)cc1,29.2%
2,COc1cccc(C(=O)CSc2nc(-c3ccc(OCc4ccccc4)c(OC)c3)c(C#N)c(=O)[nH]2)c1,90.9%
3,Cc1cc(N=C2NC(=O)/C(=C/c3cc(C(C)(C)C)c(O)c(C(C)(C)C)c3)S2)n[nH]1,8.86% (active)
4,O=C(CN1CCN(c2ncnc3c2cnn3-c2ccccc2)CC1)Nc1ccc(Cl)cc1,45.3%
5,Fc1ccc(/C=C/c2nc3ccccc3n3c(-c4ccc(Cl)cc4)nnc23)cc1,70.2%
6,COc1ccc(Cc2nn(CC(=O)N/N=C/c3ccc(Br)cc3)c(=O)c3c(C)noc23)cc1,54.3%
7,COc1ccc(Cc2nn(CC(=O)N/N=C/c3ccc([N+](=O)[O-])cc3)c(=O)c3c(C)noc23)cc1,73.9%
8,C#C[C@]1(O)CC[C@H]2[C@@H]3CC=C4c5sc(Nc6ccc(N(C)C)cc6)nc5CC[C@]4(C)[C@H]3CC[C@@]21C,-2.23% (active)
9,COc1ccc(C2OC[C@@]3(C)C4CC[C@]5(C)C(CC=C6C7CC(C)(C)CC[C@]7(C(=O)O)CC[C@]65C)[C@@]4(C)C[C@@H](O)[C@@H]3O2)cc1 (stereo not given in full),85.3%
10,COc1ccc(C(=O)COc2ccc(NC(=O)Nc3ccccc3)cc2)cc1,80%
11,CC1[C@H]2[C@H](C[C@H]3[C@@H]4CC=C5c6sc(Nc7cccc(Cl)n7)nc6CC[C@]5(C)[C@H]4CC[C@@]32C)O[C@]12CC[C@@H](C)CO2 (stereo not given in full),54.5%
12,O=C(CSc1nc2ccccc2c(=O)n1-c1ccc(Cl)cc1)Nc1ccc(-c2nc3ccc([N+](=O)[O-])cc3[nH]2)cc1,36.9%
13,COc1cc(C2CC(c3ccccc3)=Nc3c(N)nc(N)nc3N2)ccc1Oc1nc(NCCO)nc(N2CCOCC2)n1 (stereo not given),97.1%
14,COc1cc(C2CC(c3ccc(Oc4ccc(Cl)cc4)cc3)=NN2c2nc(-c3ccc(Cl)cc3)c(C#N)c(N3CCOCC3)n2)cc(OC)c1OC (stereo not given),91.2%
15,COc1ccc(Cn2cc(C#N)c(N)c2C(C)=O)c(OC)c1,98.1%
16,O=C(CN1CCN(c2ncnc3c2cnn3-c2ccccc2)CC1)Nc1ccc(Br)cc1,45.1%
17,COc1cc(Nc2nc(O)c(/C=C3\C=Nc4ccccc43)s2)cc(OC)c1OC,-65.9% (active)
18,O=C(Nc1ccc(OCC(=O)c2ccc(Cl)cc2)cc1)Nc1ccc(Cl)c(C(F)(F)F)c1,18.1%
19,O=C1S/C(=C\c2ccc([N+](=O)[O-])cc2)C(=O)N1CCN1CCCCC1,99.6%
20,CCn1c(SCC(=O)Nc2ccc(-c3nc4ccccc4[nH]3)cc2)nc2ccccc2c1=O,-81.7% (active)

# — PubChem BioAssay (NCI)
